Results reported in the supplement of paper PMC7156485.
± gives the standard deviation of the averaged measurements.

Columns and labels:
Details in all cases: concentration: 10 µM; 24 h
[1] = tested on: HCC1569; test: cell number relative to DMSO (% of DMSO); higher = more cells (less growth inhibition / toxicity)
Summary of the method: (§1)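 Cell number or H1.0 nuclear intensity appears as percent of the plate control, based on the median of replicates. Measurements came from HCC1569 and TDF cells exposed in triplicate to compounds at 10 µM for 24 h at 37 °C, then imaged in six fields per well at ×10. Positional effects were smoothed out of HCC1569 values.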

[2] = tested on: TDF; test: as above
Summary of the method: as §1

[3] = tested on: TDF; test: H1.0 immunofluorescence intensity relative to DMSO (% of DMSO); higher = stronger H1.0 induction, active = 120 or more
Summary of the method: as §1

[4] = tested on: HCC1569; test: H1.0 immunofluorescence intensity relative to DMSO (% of DMSO); higher = stronger H1.0 induction, active = 140 or more
Summary of the method: as §1
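Throughout, for H1.0 immunofluorescence intensity relative to DMSO: TDF is a line of transformed human dermal fibroblasts of mesenchymal origin.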
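Throughout, for cell number relative to DMSO: TDF denotes transformed human dermal fibroblasts of mesenchymal origin.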

SMILES	cell number [1]	cell number [2]	H1.0 immunofluorescence intensity [3]	H1.0 immunofluorescence intensity [4]
O=C(NCCN1CCC2(CC1)C(=O)NCN2c1cccc(F)c1)c1ccc(F)c(F)c1	92.7	92.3	110 (inactive)	107 (inactive)
Br.CC1NCCc2cc(O)c(O)cc21 (stereo unspecified)	100	93.9	105 (inactive)	94.9 (inactive)
O=P1(NCCCl)OCCCN1CCCl (stereo unspecified) [Ifosfamide]	103	105	97.2 (inactive)	112 (inactive)
COC1=CC(=O)OC(CCc2ccc3c(c2)OCO3)C1 (stereo unspecified) [Dihydromethysticin]	96.6	105	90.4 (inactive)	83.9 (inactive)
Nc1ncnc2c1ccn2C1OC(CO)C(O)C1O (stereo unspecified) [Tubericidin]	42.7	32.3	118 (inactive)	70.1 (inactive)
COc1ccc2c(c1)C13CCCCC1C(C2)N(C)CC3 (stereo unspecified) [Dextromethorphan]	103	103	102 (inactive)	107 (inactive)
CC1CCC2C(C)C3C(CC4C5CCC6CC(O)CCC6(C)C5CCC43C)N2C1 (stereo unspecified) [Demissidine]	97.9	92.2	102 (inactive)	92.6 (inactive)
CC(=O)C1=C(O)C2C3c4c[nH]c5cccc(c45)CC3C(C)(C)N2C1=O (stereo unspecified) [Cyclopiazonic acid]	95.5	90.8	100 (inactive)	101 (inactive)
CC(=O)c1c(O)c(C)c(O)c(Cc2c(O)c3c(c(C(=O)C=Cc4ccccc4)c2O)OC(C)(C)C=C3)c1O [Rottlerin]	82.5 ± 13	77.9 ± 6.9	109 (inactive)	104 (inactive)
CCCN(CCC)C1CCc2cccc(O)c2C1 (racemic)	101	88.4	98 (inactive)	86.9 (inactive)
COc1ccc2c(c1)=NC1=C(C)NCCC=21 [Harmaline]	99.3	103	97.5 (inactive)	93.9 (inactive)
CC1CCCC=CC2CC(O)CC2C(O)C=CC(=O)O1 (stereo unspecified) [Brefeldin A]	68.2	52.6	132 (active)	208 (active)
CC1OCC(C[N+](C)(C)C)O1.[I-] (single isomer, unassigned; (+)) [(+)-cis-Dioxolane iodide]	102	103	96 (inactive)	99.6 (inactive)
COc1ccc(Cc2nccc3cc(OC)c(OC)cc23)cc1OC.Cl [Papaverine hydrochloride]	87.1 ± 1.7	77.7 ± 7.8	102 (inactive)	126 (inactive)
C=C1CC2C(CCC3(C)C(=O)CCC23)C2(C)C=CC(=O)C=C12 (stereo unspecified) [Exemestane]	101	97.4	98.1 (inactive)	102 (inactive)
CCC(C)CC(C)N (stereo unspecified) [1,3-dimethylpentylamine]	103	106	99 (inactive)	96.9 (inactive)
CN(C)C(=O)Oc1cc(OC(=O)N(C)C)cc(C(O)CNC(C)(C)C)c1.Cl (stereo unspecified)	104	104	91.4 (inactive)	101 (inactive)
CC(C(O)CCC(C)(C)O)C1CCC2(O)C3=CC(=O)C4CC(O)C(O)CC4(C)C3CCC12C (stereo unspecified) [Ecdysone]	103	112	90.8 (inactive)	88.8 (inactive)
Cc1ncc(CNC(=O)N(CCCl)N=O)c(N)n1.Cl [Nimustine hydrochloride]	97.8	64.7	104 (inactive)	94.4 (inactive)
CC(C)NC(C)Cc1ccc(I)cc1.Cl (stereo unspecified) [Iofetamine hydrochloride]	105	113	91.5 (inactive)	91.7 (inactive)
C1CCC(NC2CCCCC2)CC1	96.5	102	93.9 (inactive)	100 (inactive)
C[Se]CC(N)C(=O)O.Cl (stereo unspecified) [Se-(methyl)selenocysteine hydrochloride]	99.6	90.3	99 (inactive)	98.1 (inactive)
CN(C(=O)Cc1ccc(Cl)c(Cl)c1)C(CN1CCCC1)c1cccc(OCC(=O)O)c1.Cl (stereo unspecified) [ICI 204,448 hydrochloride]	104	104	89.4 (inactive)	92.8 (inactive)
C=CCN1CCC23c4c5ccc(O)c4OC2C(=NN=C2CCC4(O)C6Cc7ccc(O)c8c7C4(CCN6CC=C)C2O8)CCC3(O)C1C5.Cl.Cl (stereo unspecified) [Naloxonazine dihydrochloride]	77.5	62.9	126 (active)	121 (inactive)
